# esBAF inh – blocks esBAF chromatin remodeling in mouse ES cells; AID 602393; actives 2% (n = 350,000); reporter increase, % at 12.5 µM; Bmi1-luciferase knock-in reporter, 24 h; 100% = twice the neutral-well signal; in the data active = activation above about 40%; inconclusive = no clear call, values can overlap the other calls;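 note: a rise in the Bmi1 reporter signal indicates esBAF inhibition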
# rRNA inh HTS – inhibitors of bacterial rRNA selective over humanized ribosomes. E. coli WT GFP vs humanized-ribosome RFP mutants, fluorescence, 24 h; active compounds read low; DMSO median 0, no signal -100. GFP signal change (wild-type ribosome), % (concentration not given with the values). actives 1.6% (n = 350,000). AID 720706;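 active = significant combined selectivity score with lowered wild-type GFP, culture density cut under 30%, mutant RFP and density less affected; inactive = any of these conditions unmet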
# MITF TRPM1 HTS – increases MITF-driven TRPM1 promoter luciferase signal; SK-MEL-5 TRPM1-promoter luciferase, 24 h; % of positive control, neutral wells = 0; activation, % at 12.5 µM; actives 0.75% (n = 300,000);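 active = mean activation of at least 80% with every replicate also reaching 80%; inconclusive = mean reaches 80% but some replicate falls short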
# Wnt bcat act – activators of Wnt/beta-catenin signaling; Wnt/beta-catenin reporter cell assay, activator, plate reader; activation, % at 9.35 µM; actives 1.2% (n = 300,000); AID 743398; in the data active = activation above about 30%, passing the limit was not always enough; inconclusive = no clear call, values can overlap the other calls
# AF4-AF9 inh – blocks AF4 peptide binding to human AF9; inhibition, % at 10 µM; actives 0.47% (n = 350,000); AlphaScreen, biotin-AF4 peptide binding to FLAG-AF9; AID 651704; P42568;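 active = every replicate reaching a set inhibition limit, whatever the replicate mean, cut at about 25% in these data; inconclusive = mean inhibition reaches that limit but some replicates miss it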
# Target sequence (P42568 whole entry, looked up): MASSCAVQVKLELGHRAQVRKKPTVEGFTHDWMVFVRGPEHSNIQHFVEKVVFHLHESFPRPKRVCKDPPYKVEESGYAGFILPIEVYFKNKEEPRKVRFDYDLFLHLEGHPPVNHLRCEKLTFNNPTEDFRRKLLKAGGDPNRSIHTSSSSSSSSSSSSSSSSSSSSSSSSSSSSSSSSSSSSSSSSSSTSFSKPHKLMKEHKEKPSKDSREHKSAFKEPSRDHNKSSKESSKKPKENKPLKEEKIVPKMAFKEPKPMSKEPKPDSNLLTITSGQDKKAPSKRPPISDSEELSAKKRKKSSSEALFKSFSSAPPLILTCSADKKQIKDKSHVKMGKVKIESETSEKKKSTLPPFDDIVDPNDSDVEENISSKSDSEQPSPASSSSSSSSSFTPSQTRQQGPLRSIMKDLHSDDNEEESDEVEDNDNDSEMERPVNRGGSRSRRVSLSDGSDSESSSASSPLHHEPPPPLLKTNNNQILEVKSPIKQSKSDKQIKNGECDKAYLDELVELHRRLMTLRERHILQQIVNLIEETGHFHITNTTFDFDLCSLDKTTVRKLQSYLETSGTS
# Numbers stand for hits; . = inactive; ? = inconclusive; / = no result given. In the library only some 3.7% were active in any assay of this set; here they are far more common.
SMILES,esBAF inh,rRNA inh HTS,MITF TRPM1 HTS,Wnt bcat act,AF4-AF9 inh
CCOC(=O)c1sc(/S(C)=N\S(=O)(=O)c2cccc(Cl)c2)c2c1CCC=C2 (stereo not given),.,-19,.,.,.
Cc1ccc(Cl)cc1NC(=O)C1CC1c1ccccc1 (stereo not given),.,.,/,.,.
Nc1c(-c2cccs2)cnc2c(-c3ccc(F)cc3)cnn12,.,.,.,54,.
COCCCNC(=O)[C@H]1O[C@@H](n2cnc3c(=O)[nH]c(N)nc32)[C@H](O)[C@@H]1O,/,.,/,.,/
O=C(Nc1nc(-c2ccc(Cl)s2)cs1)c1ccccc1,50.5,/,.,.,/
COc1ccc(OCCSc2nc3ccccc3n2CC(=O)O)cc1,.,/,.,/,/
O=S(=O)(NC(=NCc1ccccc1)c1ccccc1)c1ccc(Br)cc1,.,.,.,.,.
O=C1c2ccccc2C(=O)c2c1cccc2N1CCCC1,/,/,.,.,39.9
c1ccc(Cn2c(-c3ccccc3)c[n+]3c2SCCC3)cc1,/,-45,/,.,.
CC(C)OC(=O)CSc1nnc(C2CCCCC2)n1N,/,.,/,42,.
COc1cc(CNc2ccc3[nH]c(=O)[nH]c3c2)ccc1OCc1ccccc1,.,.,/,.,.
CC1CCN(C(=O)COC(=O)c2ccc3c(c2)OCCO3)CC1,.,.,.,.,.
Cc1cc(CCN2CCC(=O)NC2=S)ccc1OC(C)C,/,/,.,/,/
COc1ccc(NC(=O)Nc2ccc(N(C)C)cc2)cc1,.,/,.,64.7,/
CCOC(=O)c1sc(NC(=O)C2CCCCC2)nc1C,/,-30,/,.,.
O=C1c2ccccc2/C(=C\C#Cc2ccccn2)N1c1ccccc1,.,.,95.0,.,/
CC1CCN(C(=O)COC(=O)c2cccs2)CC1,65,.,.,.,.
Cc1cccc(C(=O)O/N=C(\N)c2ccc(Br)cc2)c1,/,/,.,/,/
CCC(=O)Nc1nc2ccc3sc(C)nc3c2s1,/,.,.,.,.
CC(C)(C)c1ccc(S(=O)(=O)NCc2ccccn2)cc1,.,.,.,.,.
COc1cccc(Nc2nc(CC(C)=O)ns2)c1,/,/,.,/,/
COc1ccc(OCC(=O)N/N=C(\CCC(=O)O)c2cccs2)cc1,.,.,.,.,.
Cc1ccc2oc(=O)n(Cc3ccc(F)cc3)c2c1,.,/,.,/,/
Nc1ccc2nc3c(=O)n(C4CCCCC4)c(=O)[nH]c3nc2c1,.,.,.,43,.
C=CCNCC(=O)N1N=C(c2ccc3ccccc3c2)CC1c1ccc(OC)cc1 (stereo not given),/,.,.,.,.
SMILES,esBAF inh,rRNA inh HTS,MITF TRPM1 HTS,Wnt bcat act,AF4-AF9 inh
Cc1ccc2nc(-c3ccc(NC(=S)NC(=O)CC(C)C)cc3)sc2c1,73,/,/,52,/
Cc1noc(C)c1-c1ccc(C(=O)NC2CCCCC2)c2occc12,53,.,/,.,.
COc1ccc(CNC(=O)C(C)OC(=O)Cn2cnc3c2c(=O)n(C)c(=O)n3C)cc1 (stereo not given),.,.,.,.,.
O=c1c2ccccc2c(=O)n(-c2ccccc2)n1-c1ccccc1,.,/,.,36.8,.
CCCc1nnc(NC(=O)CCC(=O)NCc2ccccc2)s1,.,.,.,.,.
CCN(CC)c1ccc(N=Cc2ccccc2[N+](=O)[O-])cc1,/,-32,.,.,.
C[C@H]1CN([C@@H](C)CO)C(=O)c2cccc(NS(=O)(=O)c3ccc(Cl)cc3)c2O[C@H]1CN(C)S(=O)(=O)c1cn(C)cn1,.,.,/,/,/
Cc1cc(C(=O)CN2C(=O)c3ccccc3C2=O)c(C)n1Cc1cccs1,.,.,.,.,?
CN1CCN(C(=S)c2cn(Cc3ccc(Br)cc3)c3ccccc23)CC1,/,.,.,.,27
COc1cccc(NC(=O)Nc2cccc(C)n2)c1,?,.,.,.,.
Cc1cc(C)c2c(N)c(C(=O)Nc3cccc(C)c3C)sc2n1,.,.,.,.,.
COCc1cc(C)nc2sc(C(=O)Nc3nccs3)c(N)c12,56,.,/,.,.
Cc1cc2oc(C(=O)Nc3nonc3C)c(C)c2cc1C,77,.,120,?,.
C[C@@H]1CN([C@@H](C)CO)C(=O)c2cc(NS(=O)(=O)c3ccc(Cl)cc3)ccc2O[C@@H](C)CCCCO[C@@H]1CN(C)S(=O)(=O)c1cn(C)cn1,.,.,/,/,.
COc1ccc(S(=O)(=O)N2CCCC(C(=O)NCCc3ccccc3)C2)cc1 (stereo not given),.,.,.,.,.
COc1ccc2nc(NC(=O)c3ccc(F)cc3)sc2c1,55.2,.,.,.,.
O=C(OCC(=O)N1CCCCC1)c1cccs1,48,.,83,.,.
Cc1ccsc1C(=O)Nc1nnc(-c2ccco2)o1,43,/,/,/,/
c1ccc(-n2ncc3c(NCc4ccco4)ncnc32)cc1,57,/,.,?,/
Cc1cc(C(=O)Cn2nnc3ccccc3c2=O)c(C)n1Cc1cccs1,.,/,/,35,/
O=C(CNC(=O)c1cccs1)OCc1ccc(Cl)cc1,.,.,.,.,.
COc1cc(C(=O)Nc2cccc(-c3nc4cc(C)ccc4o3)c2)cc(OC)c1OC,/,/,.,.,.
CCOc1cc(C(=O)N=c2sccn2C)ccc1OC(F)F,.,-26,.,.,.
COc1cc(NC(=O)Cn2cnc3c(SC)nc(N)nc32)cc(OC)c1OC,.,.,.,.,.
O=C(CCS(=O)(=O)Cc1ccccc1)Nc1ncc([N+](=O)[O-])s1,42,.,.,.,.
SMILES,esBAF inh,rRNA inh HTS,MITF TRPM1 HTS,Wnt bcat act,AF4-AF9 inh
Cc1ccc(OCc2nc(-c3cccnc3)no2)cc1C,37,.,.,.,.
CCN(CC(=O)Nc1ccccc1OC)CC(=O)Nc1ccccc1-c1ccccc1,/,-32.0,.,.,.
O=C(N[C@H]1CC[C@H](CCNS(=O)(=O)c2ccc(Cl)cc2)O[C@@H]1CO)c1ccccn1,.,.,/,/,.
Cn1c(=O)c(/C=C/c2ccccc2)nc2ccccc21,/,/,.,.,/
O=C(COC(=O)c1cccc([N+](=O)[O-])c1)NCC1CCCO1 (stereo not given),/,/,.,.,/
CCn1c(Cn2nnc(-c3ccccc3)n2)nnc1SCC(=O)Nc1ccccc1,.,.,.,.,.
Cn1ccsc1=NC(=O)c1ccc(Cl)cc1,/,-27,.,.,.
COc1cc(CNn2c(C)n[nH]c2=S)cc(Br)c1OCc1ccc(F)cc1,/,.,.,.,.
Cc1ccc(/C=C/c2nc3ccccc3[nH]2)o1,/,.,.,38,.

# High-throughput results (PubChem BioAssay)
